Experiment [1] is described as follows: Quantitative High-Throughput drug screen in 47 multiple myeloma cell lines against the NCATS MIPE library collection: FR4_PLB cell viability assay (AID 1918924; further: nearly all actives have a fitted effect of over 35% in size; further: potency means the concentration at half of the fitted maximal effect). Put shortly:
(§1)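 We plated 500 myeloma cells per well, pinned in MIPE 4.0 compounds, and incubated for 48 hours at 37C. ATP was then quantified with CellTiter-Glo, with DMSO and media-only wells defining 100% and 0%.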

A short description of experiment [2]: Quantitative High-Throughput drug screen in 47 multiple myeloma cell lines against the NCATS MIPE library collection: AMO1_DSMZ cell viability assay (AID 1918927; further: nearly all actives have a fitted effect of over 30% in size; further: potency means the concentration at half of the fitted maximal effect). The procedure, abridged: (§2)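 qHTS of the MIPE 4.0 collection: 500 myeloma cells/well, 48 h drug exposure at 37C in 5% CO2, then CellTiter-Glo for 5 min at room temperature before luminescence reading.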

Experiment [3] is described as follows: Quantitative High-Throughput drug screen in 47 multiple myeloma cell lines against the NCATS MIPE library collection: ARP1_JJKsccF8 cell viability assay (AID 1918928; further: nearly all actives have a fitted effect of over 40% in size; further: potency means the concentration at half of the fitted maximal effect). Put shortly:
(§3)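 Viability screen: myeloma cells (500/well) incubated 48 h at 37 °C, humidified 5% CO2, with pinned library compounds; CellTiter-Glo added, luminescence read; DMSO wells set 100%, medium-only wells 0%.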

Experiment [4] is described as follows: Quantitative High-Throughput drug screen in 47 multiple myeloma cell lines against the NCATS MIPE library collection: ARD_JJKsccE7 cell viability assay (AID 1918929; further: potency means the concentration at half of the fitted maximal effect). Put shortly: as §2
Experiment [5] can be described thus: Quantitative High-Throughput drug screen in 47 multiple myeloma cell lines against the NCATS MIPE library collection: KMM1_JCRB cell viability assay (AID 1918960). Further: nearly all actives have a fitted effect of over 30% in size. Further: potency means the concentration at half of the fitted maximal effect. The procedure, abridged: as §3
Experiment [6] is described as follows: Quantitative High-Throughput drug screen in 47 multiple myeloma cell lines against the NCATS MIPE library collection: JIM3_ECACC cell viability assay (AID 1918963; further: nearly all actives have a fitted effect of over 35% in size; further: potency means the concentration at half of the fitted maximal effect). The procedure, abridged:
as §1

A short description of experiment [7]: Quantitative High-Throughput drug screen in 47 multiple myeloma cell lines against the NCATS MIPE library collection: JIM1_ECACC cell viability assay (AID 1918964; further: potency means the concentration at half of the fitted maximal effect). Put shortly:
as §2

A short description of experiment [8]: Quantitative High-Throughput drug screen in 47 multiple myeloma cell lines against the NCATS MIPE library collection: Karpas25_ECACC cell viability assay (AID 1918968; further: nearly all actives have a fitted effect of over 35% in size; further: potency means the concentration at half of the fitted maximal effect). The procedure, abridged: as §2
The nature of experiment [9]: Quantitative High-Throughput drug screen in 47 multiple myeloma cell lines against the NCATS MIPE library collection: KMS27_JCRB cell viability assay (AID 1918970). Further: nearly all actives have a fitted effect of over 30% in size. Further: potency means the concentration at half of the fitted maximal effect. The procedure, abridged:
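ATP-based viability (CellTiter-Glo luminescence) is measured in cells treated 48 h with approved and investigational drugs at 37 °C. Controls are DMSO-only wells for full viability and media-only wells for none.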

Experiment [10] in a line: Quantitative High-Throughput drug screen in 47 multiple myeloma cell lines against the NCATS MIPE library collection: Karpas620_DSMZ cell viability assay (AID 1918959). Further: nearly all actives have a fitted effect of over 30% in size. Further: potency means the concentration at half of the fitted maximal effect. The procedure, abridged: as §1
The nature of experiment [11]: Quantitative High-Throughput drug screen in 47 multiple myeloma cell lines against the NCATS MIPE library collection: KHM11_PLB cell viability assay (AID 1918962). Further: nearly all actives have a fitted effect of over 35% in size. Put shortly: as §1
Experiment [12] in a line: Quantitative High-Throughput drug screen in 47 multiple myeloma cell lines against the NCATS MIPE library collection: JJN3_DSMZ cell viability assay (AID 1918966; further: nearly all actives have a fitted effect of over 50% in size; further: potency means the concentration at half of the fitted maximal effect). Put shortly: as §2
Experiment [13] can be described thus: Quantitative High-Throughput drug screen in 47 multiple myeloma cell lines against the NCATS MIPE library collection: Delta47_JCRB cell viability assay (AID 1918925; further: nearly all actives have a fitted effect of over 45% in size; further: potency means the concentration at half of the fitted maximal effect). Put shortly:
as §2

Experiment [14] in a line: Quantitative High-Throughput drug screen in 47 multiple myeloma cell lines against the NCATS MIPE library collection: INA6_PLB cell viability assay (AID 1918965; further: nearly all actives have a fitted effect of over 55% in size; further: potency means the concentration at half of the fitted maximal effect). Put shortly:
(§4)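 Viability readout: CellTiter-Glo luminescence following 5 min room-temperature incubation with reagent. Prior exposure: 48 h, 37C, humidified 5% CO2, 500 cells per well.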

The nature of experiment [15]: Quantitative High-Throughput drug screen in 47 multiple myeloma cell lines against the NCATS MIPE library collection: H1112_PLB cell viability assay (AID 1918967; further: nearly all actives have a fitted effect of over 30% in size; further: potency means the concentration at half of the fitted maximal effect). The procedure, abridged:
as §2

Experiment [16] can be described thus: Quantitative High-Throughput drug screen in 47 multiple myeloma cell lines against the NCATS MIPE library collection: EJM_DSMZ cell viability assay (AID 1918926; further: nearly all actives have a fitted effect of over 30% in size; further: potency means the concentration at half of the fitted maximal effect). The procedure, abridged:
as §2

Experiment [17] is described as follows: Quantitative High-Throughput drug screen in 47 multiple myeloma cell lines against the NCATS MIPE library collection: Karpas417_ECACC cell viability assay (AID 1918961). Further: potency means the concentration at half of the fitted maximal effect. To be noted: Karpas417 myeloma viability, CellTiter-Glo ATP luminescence, 48 h; viability (% of DMSO): at 45.8 µM (top of the series). The procedure, abridged:
as §4
Background: In ATP-based viability assays light output follows the ATP content of the culture.

Records with an inconclusive call do not appear. Active and inactive are the calls of the source. The call rests on the fitted dose curve; in most records, active means well fitted curve in the direction sought with a large enough effect; inconclusive means small, poorly fitted or top-dose-only effect, or another doubt; inactive means no such curve, though single readings can be large; an effect the other way counts as inactive or inconclusive.

With `N#Cc1ccc(NC(=O)Nc2ccccc2Br)c2n[nH]nc12`, the Potency result in [1], in experiment [3] and in [6] was “inactive” throughout. For the same molecule, the Potency was 14.8 µM (active) in [2]; 10.5 µM (active) in experiment [4]; 20.9 µM (active) in [5]; 8.33 µM (active) in experiment [7]; 16.6 µM (active) in experiment [8]; 13.2 µM (active) in experiment [9].
Regarding `CC1(C)Cc2c(sc(NC(=S)NC(=O)c3ccccc3)c2C(=O)O)CO1`, the Potency entry in experiment [1], in experiment [2], in [11] and in [7] was “inactive” throughout. Moreover, in experiment [10], the Potency was 5.9 µM (active).
In the case of `CCCCCNC(=O)N1CCC(CN(Cc2ccc(Cl)cc2)Cc2ccc([N+](=O)[O-])s2)C1` (stereo not given), the Potency is 23.5 µM (active) in experiment [1]; 18.7 µM (active) in [2]; 20.9 µM (active) in experiment [4]; 23.5 µM (active) in [12]; 20.9 µM (active) in experiment [8]; 20.9 µM (active) in [9].
For `O=c1cc(-c2cccc3c2Sc2ccccc2S3)oc(N2CCOCC2)c1`, the Potency was 26.4 µM (active) in [1]; 5.26 µM (active) in experiment [13]; 16.6 µM (active) in experiment [2]; 18.7 µM (active) in experiment [10]; 16.6 µM (active) in experiment [6]; 16.6 µM (active) in [7]. Also, the values for the Potency in experiment [14], in experiment [15] and in experiment [8] were 18.7 µM (active), 20.9 µM (active) and 14.8 µM (active), respectively.
As for `CC(C)(Cc1ccc2ccccc2c1)NC[C@@H](O)COc1cccc(Cl)c1C#N`, the Potency entry in [1], in [16], in experiment [2], in [3], in experiment [4] and in [5] was “inactive” in each case. Further, the Potency result in [6], in experiment [15], in experiment [8] and in [9] was “inactive” throughout.
For the molecule `OC[C@H]1O[C@@H](n2cnc3c2NC=NC[C@@H]3O)C[C@H]1O`, the Potency result in experiment [1], in experiment [13], in experiment [2], in experiment [4], in [5] and in experiment [7] was “inactive” in each case. Further, in [14], the Potency entry was “inactive”. The Potency in experiment [10] is 14.8 µM (active); in experiment [12] it was 23.5 µM (active); in experiment [15], 18.7 µM (active); in experiment [9] it was 13.2 µM (active).
Regarding `CC[C@H]1OC(=O)[C@H](C)[C@@H](O[C@H]2C[C@@](C)(OC)[C@@H](O)[C@H](C)O2)[C@H](C)[C@@H](O[C@@H]2O[C@H](C)C[C@H](N(C)C)[C@@H]2O)[C@](C)(O)C[C@@H](C)CN(C)[C@H](C)[C@@H](O)[C@]1(C)O`, the Potency result in experiment [1], in experiment [16], in experiment [2], in experiment [3], in [4] and in [10] was “inactive” throughout. Also, the Potency result in experiment [5], in experiment [15] and in experiment [8] was “inactive” throughout.
`COC(=O)N[C@H](C(=O)N1CCC[C@@H]1c1ncc(-c2ccc(-c3ccc(-c4cnc([C@@H]5CCCN5C(=O)[C@@H](NC(=O)OC)C(C)C)[nH]4)cc3)cc2)[nH]1)C(C)C`: the Potency in [1] was 23.5 µM (active); in experiment [13] it was 20.9 µM (active); in experiment [4], 23.5 µM (active); in experiment [10], 16.6 µM (active); in experiment [5], 16.6 µM (active); in [7], 20.9 µM (active). In addition, the Potency in experiment [8] and in experiment [9] was 23.5 µM (active) each time.
Consider `COc1ccc2c3c1OC1C[C@@H](O)C=C[C@@]31CCN(C)C2` (stereo not given in full), for which the Potency result in experiment [1], in experiment [2], in [10], in experiment [5], in experiment [7] and in experiment [9] was “inactive” each time.
For `O=C(NOCC(O)CO)c1cc(Br)c(F)c(F)c1Nc1ccc(I)cc1F` (stereo not given), the Potency result in [1], in experiment [16], in experiment [10], in experiment [5] and in experiment [9] was “inactive” throughout. In experiment [15], the Potency was 0.118 µM (active).
As for `O=c1ccn([C@@H]2O[C@H](CO)[C@H](O)[C@H]2O)c(=O)[nH]1`, the Potency entry in experiment [1], in [16], in [10], in experiment [5], in experiment [11] and in [6] was “inactive” throughout. Besides, the Potency entry in [14], in experiment [15], in experiment [8] and in [9] was “inactive” each time.
Turning to `O=c1c(-c2ccc(O)cc2)coc2cc(O[C@@H]3O[C@H](CO)[C@H](O)[C@H](O)[C@H]3O)ccc12`, the Potency result in experiment [1], in [16], in experiment [2], in experiment [4], in [10] and in experiment [5] was “inactive” throughout. For the same molecule, the Potency result in experiment [7] and in experiment [15] was “inactive” throughout. In addition, in experiment [3], the Potency is 3.72 µM (active).
For the molecule `N#C[C@H]1C[C@H]2C[C@@H]2N1C(=O)[C@@H](N)C12CC3CC(CC(O)(C3)C1)C2`, the Potency result in experiment [1], in experiment [16], in experiment [2], in [4], in [10] and in experiment [5] was “inactive” in each case. Further, the Potency entry in [11], in experiment [6], in experiment [7] and in experiment [9] was “inactive” in each case. Also, the Potency in experiment [3] is 3.72 µM (active).
As to `NC(=O)NN=Cc1ccc([N+](=O)[O-])o1`, the Potency entry in experiment [1] and in [15] was “inactive” in each case. In addition, the Potency was 10.5 µM (active) in experiment [2], 18.7 µM (active) in experiment [10], 16.6 µM (active) in [8] and 14.8 µM (active) in experiment [9].
For `CC(C(=O)O)c1ccc(-c2ccccc2)c(F)c1` (stereo not given), the Potency result in experiment [1], in experiment [4], in experiment [10], in experiment [5], in experiment [7] and in [12] was “inactive” in each case. Besides, the Potency in [16] is 13.2 µM (active); in experiment [14], 18.7 µM (active); in [15], 18.7 µM (active); in experiment [8] it was 20.9 µM (active).
Take `Clc1ccc(-c2nc3sccn3c2C=NOCc2ccc(Cl)c(Cl)c2)cc1`: the Potency result in experiment [1], in [2], in [3], in [10], in experiment [5] and in experiment [17] was “inactive” throughout. Further, the Potency result in experiment [11], in [15] and in [8] was “inactive” in each case.
With `O=c1c(O)c(-c2ccc(O)cc2)oc2cc(O)cc(O)c12`, the Potency result in [1] is “inactive”. Also, the Potency in [13] is 20.9 µM (active); in [2], 9.35 µM (active); in experiment [4], 13.2 µM (active); in experiment [10] it was 18.7 µM (active); in experiment [5], 16.6 µM (active); in experiment [15], 20.9 µM (active). The Potency in experiment [8] was 9.35 µM (active).
With `CC1(C)O[C@H]2C[C@@H]3[C@H]4CCC5=CC(=O)C=C[C@]5(C)[C@@]4(F)[C@@H](O)C[C@]3(C)[C@]2(C(=O)CO)O1`, the Potency result in experiment [1], in [16], in [10], in experiment [5], in experiment [7] and in experiment [14] was “inactive” each time. In addition, the values for the Potency in experiment [4] and in experiment [17] were 0.0037 µM (active) and 0.0118 µM (active), respectively.

These data come from PubChem BioAssay (NCATS).
